Data: the supplement of paper PMC4022240
± gives the standard deviation.

Tests used:
Assay in all cases: peptide microarray binding signal (635 nm), min-max normalized on array (fraction of array maximum); higher = stronger binding
[1] = target: T1, HaloTag-ATRX ADD domain (163-292)
T1 chain: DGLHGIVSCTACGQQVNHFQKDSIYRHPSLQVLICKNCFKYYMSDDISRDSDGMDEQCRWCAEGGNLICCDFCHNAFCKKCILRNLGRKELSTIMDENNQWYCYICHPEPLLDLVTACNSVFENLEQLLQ
In short: (§1)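 For each library, binding signal was taken as the triplicate-spot mean intensity and then min-max scaled. Spots of histone 13-mer peptide–cellulose conjugates on nitrocellulose, printed in triplicate with a Cy3 tracer, were probed for 1 h at 4°C with either biotin-labelled HaloTag reader fusions (10 nM to 1 μM) and streptavidin-Alexa Fluor 647 or rabbit histone antibodies (1:10,000 to 1:2,000) and anti-rabbit Alexa 647. Readout at 635 nm came from an Axon GenePix 4000B.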

[2] = target: HaloTag-ING2 PHD (mouse Ing2 200-280)
In short: as §1

[3] = target: anti-H3K4me3 antibody ab8580
In short: as §1

[4] = target: anti-H3K9me3 antibody ab8898
In short: as §1

[5] = peptide region: H3 5-17, peptide modifications: H3T11ph H3K14me3, binder concentration: 1:2,000 dilution
[6] = peptide region: H3 5-17, peptide modifications: H3T11ph H3K14me3, binder concentration: 1:10,000 dilution
[7] = peptide region: H3 11-23, peptide modifications: H3K14ac H3R17me1, binder concentration: 1:2,000 dilution
[8] = peptide region: H3 11-23, peptide modifications: H3K14ac H3R17me1, binder concentration: 1:10,000 dilution
[9] = peptide region: H3 11-23, peptide modifications: H3K14ac H3K18ac, binder concentration: 1:2,000 dilution
[10] = peptide region: H3 11-23, peptide modifications: H3K14ac H3K18ac, binder concentration: 1:10,000 dilution
[11] = peptide region: H3 5-17, peptide modifications: H3T11ph, binder concentration: 1:2,000 dilution
[12] = peptide region: H3 5-17, peptide modifications: H3T11ph, binder concentration: 1:10,000 dilution
[13] = peptide region: H3 5-17, peptide modifications: H3T11ph H3K14ac, binder concentration: 1:2,000 dilution
[14] = peptide region: H3 5-17, peptide modifications: H3T11ph H3K14ac, binder concentration: 1:10,000 dilution

B1: H3 5-17 Q T A R K S Tph G G Kme3 A P R (peptide)
chain: QTARKSTGGKAPR
Q: B1 was tested. Which “peptide microarray binding signal” value ([1]; peptide region: H3 5-17, peptide modifications: H3T11ph H3K14me3, binder concentration: 50 nM) did it give?
A: 0.00257 ± 7.4e-05

Q: What about the “peptide microarray binding signal” value ([1]; peptide region: H3 5-17, peptide modifications: H3T11ph H3K14me3, binder concentration: 500 nM) of the same binder?
A: 0.00829 ± 0.00052

Q: What about the “peptide microarray binding signal” value ([2]; peptide region: H3 5-17, peptide modifications: H3T11ph H3K14me3, binder concentration: 10 nM) of the same binder?
A: 0.00418 ± 0.00034

Q: What about the “peptide microarray binding signal” value ([2]; peptide region: H3 5-17, peptide modifications: H3T11ph H3K14me3, binder concentration: 100 nM) of the same binder?
A: 0.00857 ± 0.0014

Q: What about the “peptide microarray binding signal” value [3, 5] of the same binder?
A: 0.00848 ± 0.002

Q: And the “peptide microarray binding signal” value [3, 6]?
A: 0.00582 ± 0.0016

Q: What about the “peptide microarray binding signal” value [4, 5] of the same binder?
A: 0.0639 ± 0.0075

Q: And the “peptide microarray binding signal” value [4, 6]?
A: 0.0181 ± 0.0023

B2: H3 11-23 T G G Kac A P Rme K Q L A T K (peptide)
chain: TGGKAPRKQLATK
Q: For B2, which “peptide microarray binding signal” value ([1]; peptide region: H3 11-23, peptide modifications: H3K14ac H3R17me1, binder concentration: 50 nM) is on record?
A: 0.0113 ± 0.0011

Q: What about the “peptide microarray binding signal” value ([1]; peptide region: H3 11-23, peptide modifications: H3K14ac H3R17me1, binder concentration: 500 nM) of the same binder?
A: 0.0152 ± 0.00047

Q: And the “peptide microarray binding signal” value ([2]; peptide region: H3 11-23, peptide modifications: H3K14ac H3R17me1, binder concentration: 10 nM)?
A: 0.0182 ± 0.0058

Q: And the “peptide microarray binding signal” value ([2]; peptide region: H3 11-23, peptide modifications: H3K14ac H3R17me1, binder concentration: 100 nM)?
A: 0.0339 ± 0.014

Q: And the “peptide microarray binding signal” value [3, 7]?
A: 0.00517 ± 0.00077

Q: What about the “peptide microarray binding signal” value [3, 8] of the same binder?
A: 0.00719 ± 0.0015

Q: What about the “peptide microarray binding signal” value [4, 7] of the same binder?
A: 0.00569 ± 0.00047

Q: And the “peptide microarray binding signal” value [4, 8]?
A: 0.00404 ± 0.00028

B3: H3 11-23 T G G Kac A P R Kac Q L A T K (peptide)
chain: TGGKAPRKQLATK
Q: Which results are given for B3?
A: peptide microarray binding signal ([1]; peptide region: H3 11-23, peptide modifications: H3K14ac H3K18ac, binder concentration: 50 nM): 0.00511 ± 0.00036; peptide microarray binding signal ([1]; peptide region: H3 11-23, peptide modifications: H3K14ac H3K18ac, binder concentration: 500 nM): 0.013 ± 0.00068; peptide microarray binding signal ([2]; peptide region: H3 11-23, peptide modifications: H3K14ac H3K18ac, binder concentration: 10 nM): 0.00913 ± 0.0004; peptide microarray binding signal ([2]; peptide region: H3 11-23, peptide modifications: H3K14ac H3K18ac, binder concentration: 100 nM): 0.0128 ± 0.00072; peptide microarray binding signal [3, 9]: 0.00445 ± 0.00038; peptide microarray binding signal [3, 10]: 0.00896 ± 0.0029; peptide microarray binding signal [4, 9]: 0.00139 ± 6.5e-05; peptide microarray binding signal [4, 10]: 0.00115 ± 2e-05

B4: H3 5-17 Q T A R K S Tph G G K A P R (peptide)
chain: QTARKSTGGKAPR
Q: B4 was tested. Which “peptide microarray binding signal” value ([1]; peptide region: H3 5-17, peptide modifications: H3T11ph, binder concentration: 50 nM) did it give?
A: 0.0138 ± 0.005

Q: And the “peptide microarray binding signal” value ([1]; peptide region: H3 5-17, peptide modifications: H3T11ph, binder concentration: 500 nM)?
A: 0.014 ± 0.0037

Q: What about the “peptide microarray binding signal” value ([2]; peptide region: H3 5-17, peptide modifications: H3T11ph, binder concentration: 10 nM) of the same binder?
A: 0.0156 ± 0.0015

Q: And the “peptide microarray binding signal” value ([2]; peptide region: H3 5-17, peptide modifications: H3T11ph, binder concentration: 100 nM)?
A: 0.0409 ± 0.0057

Q: And the “peptide microarray binding signal” value [3, 11]?
A: 0.0044 ± 0.0008

Q: What about the “peptide microarray binding signal” value [3, 12] of the same binder?
A: 0.00553 ± 0.00047

Q: And the “peptide microarray binding signal” value [4, 11]?
A: 0.00195 ± 7.3e-05

Q: What about the “peptide microarray binding signal” value [4, 12] of the same binder?
A: 0.00254 ± 0.00012

B5: H3 5-17 Q T A R K S Tph G G Kac A P R (peptide)
chain: QTARKSTGGKAPR
Q: Which “peptide microarray binding signal” value ([1]; peptide region: H3 5-17, peptide modifications: H3T11ph H3K14ac, binder concentration: 50 nM) does the source give for B5 here?
A: 0.00514 ± 0.00023

Q: What about the “peptide microarray binding signal” value ([1]; peptide region: H3 5-17, peptide modifications: H3T11ph H3K14ac, binder concentration: 500 nM) of the same binder?
A: 0.015 ± 0.0014

Q: And the “peptide microarray binding signal” value ([2]; peptide region: H3 5-17, peptide modifications: H3T11ph H3K14ac, binder concentration: 10 nM)?
A: 0.00597 ± 0.00044

Q: What about the “peptide microarray binding signal” value ([2]; peptide region: H3 5-17, peptide modifications: H3T11ph H3K14ac, binder concentration: 100 nM) of the same binder?
A: 0.0333 ± 0.0053

Q: What about the “peptide microarray binding signal” value [3, 13] of the same binder?
A: 0.000868 ± 6.7e-05

Q: What about the “peptide microarray binding signal” value [3, 14] of the same binder?
A: 0.000685 ± 1.9e-05

Q: What about the “peptide microarray binding signal” value [4, 13] of the same binder?
A: 0.00394 ± 0.0008

Q: What about the “peptide microarray binding signal” value [4, 14] of the same binder?
A: 0.00156 ± 3e-05
